{
  "source": "PubChem BioAssay",
  "key": {"[1]": {"assay": "enhancers of glutamate uptake in motor neurons, MN-1 cell line (AID 1612);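 also: tested at 1 µM final; 0% = mean of DMSO vehicle wells on each plate; positive means more glutamate uptake than control and negative means less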", "settings": "MN-1 motor neuron cells, stronger effect = higher value"}, "[2]": {"assay": "suppressors of polyglutamine aggregation in yeast, 75Q-TubH (AID 1616)", "settings": "S. cerevisiae 75Q-TubH polyglutamine aggregation suppression; stronger effect = higher value"}},
  "data": [
    {"compound": "CN(C)C(=S)SSC(=S)N(C)C", "values": [
      {"measurement": "glutamate uptake change", "setting": "[1]", "result": 7.76, "unit": "%"},
      {"measurement": "aggregation suppression score", "setting": "[2]", "result": 0.0152}
    ]}
  ]
}
